The source of these data is PubChem BioAssay AID1259240 (Keith Lab, Institute of Cancer Science, University of …, 2017).

The source made the active and inactive calls. No stated cut-off is given here; in the data, active means fold change mostly below about -2 (no sharp cut-off); inactive means mostly above about -1.8.

The assay is described as follows: TERT promoter activity modulators, primary screen, cell-based, luciferase reporter, human (AID 1259240). The note with it: A2780 TERT promoter luciferase reporter, 16 h; at 20 µM, fold versus average of vehicle-only wells. A general note: Reporter assays use an easily measured gene product as a stand-in for the process of interest.
Consider `C=C1c2cc(CC)ccc2NC(=O)N1c1ccc(C)cc1`, for which the fold change was 1.01 (inactive). For `Cc1cccc2sc(NC(=O)c3ccc(CNc4c(NC5CCCC5)c(=O)c4=O)cc3)nc12` the value was -1.04 (inactive); for `COc1ccccc1C(=O)[C@H]1C(=O)N[C@@]2(C)C[C@@H]1c1cccc(OC)c1O2`, -1.16 (inactive); for `CCCCN(CC)S(=O)(=O)c1ccc2c(c1)n(C)c(=O)c(=O)n2C`, 1.13 (inactive).

For the molecule `C=CCNC(=O)c1onc(C)c1Cl`, the fold change was 1.22 (inactive). `COC(CNS(=O)(=O)c1cccc2cccnc12)OC`: the fold change was -1.06 (inactive).

Take `CC(C)Cc1cc(C(=O)Nc2cnn(Cc3ccc(F)cc3)c2)no1`: the fold change is -1.44 (inactive). To `CCC(C(=O)O)N1C(=O)/C(=C/c2ccc(OC)cc2)SC1=S` (stereo not given) belongs -2.97 (active); to `Fc1ccc(Nc2nnc(Cc3ccncc3)c3ccccc23)cc1`, -1.37 (inactive); to `Cc1ccc(OCc2nc(-c3ccc(-n4cccc4)cc3)no2)cc1C`, -2.34 (active). With `O=C(O)c1c2c(nc3ccc(S(=O)(=O)N4CCC(C(=O)N5CCCCCC5)CC4)cc13)CCCC2`, the fold change was 1.03 (inactive). With `CC(C)C(NS(=O)(=O)c1cccc2nsnc12)C(=O)N1CCCCCC1` (stereo not given), the fold change is 1.11 (inactive). Turning to `COc1ccc(S(=O)(=O)c2cc3ccc(O)cc3oc2=O)cc1OC`, the fold change was -1.34 (inactive).

Take `Cn1c(=O)c2c(SCC(=O)Nc3ccc(F)cc3)nc(-c3ccco3)nc2n(C)c1=O`: the fold change is 1.12 (inactive). For `CCN1/C(=C/C=C/c2sc3cc(NC(C)=O)ccc3[n+]2CC)Sc2cc(NC(C)=O)ccc21` the value was -2.62 (active); for `Cc1ccc(-c2cc(C(F)F)n3ncc(C(=O)N4CCC(C)CC4)c3n2)cc1`, 1.16 (inactive); for `Cc1cccc(-c2c3c(=O)n(C)c(=O)n(C)c3c3c(C)nc4ccccc4n23)c1`, 1.21 (inactive). For `COc1ccc(-c2noc(-c3cc(OC)c(OC)cc3OC)n2)cc1`, the fold change is 1.46 (inactive). Turning to `O=C(Nc1cccc(C(F)(F)F)c1)Nc1ccc2snnc2c1`, the fold change is -1.55 (inactive). As to `O=C(CSc1nc2sc3c(c2c(=O)[nH]1)CCCC3)N1CCOCC1`, the fold change was -4.39 (active). For `CCOC(=O)C1CCCN(c2c(N3CCC(C(N)=O)CC3)c(=O)c2=O)C1` (stereo not given) the value was -1.23 (inactive); for `CCOC(=O)N1CCC(Nc2c(NCCN3CCCCC3CC)c(=O)c2=O)CC1` (stereo not given), -1.19 (inactive); for `Cc1nn2c3cc(N4CCOCC4)ccc3nc2c2ccccc12`, -2.16 (active).

As to `Cc1ccc(NC(=O)CC2Sc3ccc(C(F)(F)F)cc3NC2=O)cc1C` (stereo not given), the fold change is -1.24 (inactive). For `Cc1ccc(N2C(=O)c3n[nH]c(C)c3C2c2ccccc2Cl)cc1` (stereo not given), the fold change is -1.14 (inactive). For `O=C(CN1C(=O)c2ccccc2C1=O)Nc1nccs1`, the fold change was -1.42 (inactive).

In the case of `O=C1C(=O)N(CC(=O)N2CCCCC2)c2ccccc21`, the fold change was 1.04 (inactive). For `CC(C)Oc1ccc(C2CC(=O)Nc3cc4c(cc32)OCCO4)cc1` (stereo not given), the fold change was 1 (inactive). For `CCOC(=O)Cn1c(=O)oc2cc(S(=O)(=O)N3CCCC3)ccc21`, the fold change is -1.16 (inactive). For `O=C(Nc1ccc(F)cc1)c1c[nH]n2c(=O)cc(C3CCNCC3)nc12`, the fold change was -1.37 (inactive). Consider `CCOP(=O)(OCC)C(Nc1ccccc1)c1ccco1` (stereo not given), for which the fold change was 1.02 (inactive). For `Cc1ccc(NC(=O)Nc2ccc3c(c2)N(C)C(=O)CS3)c(C)c1` the value was -1.06 (inactive); for `CCS(=O)(=O)Nc1ccc(C2=NN(S(C)(=O)=O)C(c3ccco3)C2)cc1` (stereo not given), -1.18 (inactive). As to `CC1=CC(=O)OC1Cc1ccc2ccccc2n1` (stereo not given), the fold change was -1.06 (inactive). In the case of `COc1ccccc1-c1cc(N)n(S(=O)(=O)c2ccc([N+](=O)[O-])cc2)n1`, the fold change is -1.09 (inactive).

Consider `Cc1c(Cl)cccc1NS(=O)(=O)c1cccc2cccnc12`, for which the fold change is -1.05 (inactive). Take `CCc1nc(N)c(C#N)c(-c2ccco2)c1C`: the fold change was -2.16 (active). For the molecule `c1csc(CSc2nnc3sc4ccccc4n23)c1`, the fold change was 1.26 (inactive). In the case of `CC(CCc1ccco1)NC(=O)Cn1ncc2c1-c1ccccc1OC2` (stereo not given), the fold change was 1.12 (inactive).

As to `COc1cc(OC)cc(-c2cc(N3C(=O)Nc4ccccc4N3O)n[nH]2)c1`, the fold change is -1.25 (inactive).
